Active and inactive are the calls of the source.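 How the source made its calls: active means activity change under -35% in any replicate well, with more than 20 beads read in that well; inactive means the rest.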

From PubChem BioAssay AID1259341 (Broad Institute, 2017) come the findings set out here.

Chain of Caspase recruitment domain-containing protein 9 (Homo sapiens) + E3 ubiquitin-protein ligase TRIM62 (Homo sapiens) (Q9BVG3 whole entry, looked up, the tested form may be a part): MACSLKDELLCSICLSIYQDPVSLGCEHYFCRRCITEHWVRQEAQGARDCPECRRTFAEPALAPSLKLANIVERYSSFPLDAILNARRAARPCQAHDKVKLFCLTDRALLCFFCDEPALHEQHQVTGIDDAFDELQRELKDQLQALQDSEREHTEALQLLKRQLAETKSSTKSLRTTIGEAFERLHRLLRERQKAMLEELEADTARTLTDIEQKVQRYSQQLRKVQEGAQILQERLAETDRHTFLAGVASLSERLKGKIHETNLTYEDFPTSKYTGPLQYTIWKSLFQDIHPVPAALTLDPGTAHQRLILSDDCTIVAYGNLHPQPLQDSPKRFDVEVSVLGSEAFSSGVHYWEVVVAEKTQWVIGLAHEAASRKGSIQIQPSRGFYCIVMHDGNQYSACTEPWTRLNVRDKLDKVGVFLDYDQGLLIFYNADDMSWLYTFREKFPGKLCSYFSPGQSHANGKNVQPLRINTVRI
Chain of Caspase recruitment domain-containing protein 9 (Homo sapiens) + E3 ubiquitin-protein ligase TRIM62 (Homo sapiens) (Q9H257 whole entry, looked up, the tested form may be a part): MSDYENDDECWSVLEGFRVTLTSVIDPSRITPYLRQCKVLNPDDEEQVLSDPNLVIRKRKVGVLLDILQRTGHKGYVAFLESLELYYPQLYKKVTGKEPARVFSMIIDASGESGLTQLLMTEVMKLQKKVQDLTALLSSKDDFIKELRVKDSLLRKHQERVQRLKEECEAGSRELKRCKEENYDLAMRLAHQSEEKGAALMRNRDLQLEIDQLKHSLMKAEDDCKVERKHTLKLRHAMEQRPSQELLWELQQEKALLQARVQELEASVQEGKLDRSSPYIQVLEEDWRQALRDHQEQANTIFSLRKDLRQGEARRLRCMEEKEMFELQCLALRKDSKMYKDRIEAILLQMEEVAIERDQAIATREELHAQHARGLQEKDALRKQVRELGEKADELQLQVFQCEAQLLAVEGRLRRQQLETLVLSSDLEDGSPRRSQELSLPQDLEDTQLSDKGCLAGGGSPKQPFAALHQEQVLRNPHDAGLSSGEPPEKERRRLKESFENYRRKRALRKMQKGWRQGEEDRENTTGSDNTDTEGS

This assay has as its target Caspase recruitment domain-containing protein 9 (Homo sapiens) + E3 ubiquitin-protein ligase TRIM62 (Homo sapiens) (UniProt Q9H257+Q9BVG3). In words: CARD9/TRIM62 protein interaction inhibitors – cell lysate, HEK293FT lysates, Luminex bead ELISA, primary screen (AID 1259341).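 Further: PE anti-Flag signal of Flag-CARD9 captured by myc-TRIM62 beads.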 The note with it: PE fluorescence, hits give low values, concentration not given here. In general terms: ELISA stands for enzyme-linked immunosorbent assay.
For `CCc1cc2c(=O)n(Cc3ccco3)c(SC)nc2s1`, the activity change, negative = inhibition was 1.18% (inactive). On to `COc1ccc(Nc2nc(-c3nnc(-c4ccc(F)cc4)o3)nc3ccccc23)cc1Cl`, for which the activity change, negative = inhibition is -3.07% (inactive). With `CCOc1cc2c(C#N)c(N3CCNCC3)nc(N)c2c(N)n1` the figure was -2.85% (inactive); with `NC(=O)C1(N2CCCCC2)CCN(c2ncc(NC(=O)c3cccc(Cl)c3)cc2C(=O)O)CC1`, -53.8% (active); with `O=C(Cn1c(=O)cc(C(=O)N2CCc3ccccc3C2)c2ccccc21)NCc1ccc2c(c1)OCO2`, -5.84% (inactive). Regarding `Cc1nn2c(c1-c1ccccc1)NC(c1ccco1)=CC2c1ccco1` (stereo unspecified), the activity change, negative = inhibition was 21.4% (inactive). With `CC1(C)Cc2ccccc2-c2nc(-c3ccccc3)oc(=O)c21` the figure was -0.338% (inactive); with `O=S(=O)(Nc1nc2ccc(S(=O)(=O)N3CCCCC3)cc2s1)c1ccccc1`, -0.733% (inactive).

For the molecule `C[C@H](CO)N1C[C@H](C)[C@@H](CN(C)CC2CCCCC2)OCCCC[C@H](C)Oc2ccc(NS(=O)(=O)c3ccc(F)cc3)cc2C1=O`, the activity change, negative = inhibition is -12.1% (inactive). Take `NC(=O)C1(N2CCCCC2)CCN(c2ncc(NC(=O)c3ccccc3F)cc2C(=O)O)CC1`: the activity change, negative = inhibition was -10.2% (inactive).

With `O=S(=O)(c1ccc2nc(-c3ccco3)c(-c3ccco3)nc2c1)N1CCOCC1`, the activity change, negative = inhibition is -5.03% (inactive).

Regarding `O=C(CCN1CCOCC1)c1ccc2c(c1)OCCO2`, the activity change, negative = inhibition was 10.8% (inactive). With `CCOc1ccc(-n2c3nc4ccccc4nc3c3c(=O)n(Cc4ccco4)cnc32)cc1` the figure was 6.8% (inactive); with `COc1ccc(NC(=O)c2nc(Nc3ccccc3)c3ccccc3n2)cc1`, 4.26% (inactive). Turning to `O=C1C=C(c2ccccc2)Nc2ccccc2N1`, the activity change, negative = inhibition was 2.64% (inactive). For the molecule `CCCC(=O)NCc1ccc2c(c1)cc(C)n2C`, the activity change, negative = inhibition was 7.86% (inactive). Regarding `C[C@H](CO)N1C[C@H](C)[C@@H](CN(C)C(=O)C2CCCCC2)OCCCC[C@H](C)Oc2ccc(NS(=O)(=O)c3cccs3)cc2C1=O`, the activity change, negative = inhibition was 6.34% (inactive).

As for `CCc1ccc(Nc2nc(C(=O)NCc3ccc(N(C)C)cc3)nc3ccccc23)cc1`, the activity change, negative = inhibition is -21% (inactive). For `Cc1ccc(-c2cc(C(=O)Nc3ccccn3)c3ccccc3n2)o1`, the activity change, negative = inhibition was -4.7% (inactive). For `Cc1c(/C=C/c2nc3ccccc3c(=O)n2-c2ccccn2)c2ccccc2n1C`, the activity change, negative = inhibition was -1.2% (inactive). The value for `O=C(COC(=O)c1ccccc1Oc1ccccc1)NCc1ccco1` was 3.86% (inactive); that for `COc1ccc(N2Cc3cccc(C(=O)NC(C)CCc4ccco4)c3C2=O)cc1` (stereo unspecified) was 0.962% (inactive). The value for `CCCN1CCCn2nc(CNC(=O)[C@@H](N)Cc3ccc(O)cc3)cc2C1` was -26.6% (inactive).

Regarding `O=[N+]([O-])c1cccc(-c2nnc3ccc4ccccc4n23)c1`, the activity change, negative = inhibition is -7.69% (inactive). Turning to `COc1cc(N)c(Cc2nccc3cc(OC)c(OC)cc23)cc1OC`, the activity change, negative = inhibition is 1.93% (inactive).

For `CC(C)=CCC(C#N)(CC=C(C)C)C(=O)O`, the activity change, negative = inhibition is 8.02% (inactive).

In the case of `Cc1cc(C)c2c(N)c(C(=O)Nc3cccc4ccccc34)sc2n1`, the activity change, negative = inhibition was -1.34% (inactive). With `COCCCNC(=O)C1CCN(c2ccc(N3CCOCC3)nn2)CC1` the figure was 28.3% (inactive); with `C[C@H](CO)N1C[C@H](C)[C@@H](CN(C)C(=O)C2CCCCC2)OCCCC[C@H](C)Oc2ccc(NS(=O)(=O)c3ccc(Cl)cc3)cc2C1=O`, 8.52% (inactive). Consider `CCSCCNC(=O)c1cncc(Br)c1`, for which the activity change, negative = inhibition was 0.232% (inactive).

Turning to `CCCOc1ccc(CCC(=O)O)cc1`, the activity change, negative = inhibition is -3.23% (inactive). With `C[C@H](CO)N1C[C@H](C)[C@@H](CN(C)CC2CCCCC2)OCCCC[C@H](C)Oc2ccc(NS(=O)(=O)c3cn(C)cn3)cc2C1=O` the figure was 9.05% (inactive). Consider `C=CCNc1ncnc2c1CCN(C(=O)c1ccc(CSC)o1)CC2`, for which the activity change, negative = inhibition is 2.9% (inactive).

Consider `O=C1CC(c2ccco2)Cc2nc(N3CCc4ccccc4C3)ncc21` (stereo unspecified), for which the activity change, negative = inhibition is -4.59% (inactive). Take `CC(=O)c1ccc(NC(=O)c2noc3c2CCC3)cc1`: the activity change, negative = inhibition was -2.31% (inactive). For the molecule `O=C(COC(=O)c1cc(-c2cccs2)nc2ccccc12)NCc1ccco1`, the activity change, negative = inhibition is -1.49% (inactive).
